Reference: paper PMC7819943, “Rice protein-binding microarrays: a tool to detect cis-acting elements near promoter regions in rice”
The full ranking holds about 68,000 sequences; the median of “fluorescence intensity (a.u.)” is about 9,100, and the highest 2% start at about 16,000. The sample as a whole holds a higher share of the highest values than the screen did.

What follows are sequences tested against OsWRKY34 (Oryza sativa, UniProt Q0JBA9 1-250) (assay: protein-binding microarray (RPBM); PBS, 2% BSA, 51.3 ng/ul salmon testes DNA, 50 uM zinc acetate, 200 nM TF, 25 C, 1 h; high values mean tight binding). Details: protein: recombinant; tags: N-terminal polyhistidine and DsRed monomer fusion (pET32a); label: CyDye5-dUTP incorporated in the synthesized complementary strand; 3' TTTTT single-stranded linker to array surface; dsDNA, one strand shown.
How it was run: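 Transcription factors were each fused at the N-terminus to a polyhistidine tag plus DsRed and expressed in E. coli BL21-CodonPlus before Ni–NTA purification. Binding to a double-stranded custom Agilent array was carried out with 200 nM protein at 25 °C for 1 h in PBS, 2% BSA, salmon testes DNA and 50 µM zinc acetate. The binding signal is per-feature fluorescence intensity, in arbitrary units, on an Axon 4000B scanner.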

OsWRKY34, sequence (Q0JBA9 entry or part of it): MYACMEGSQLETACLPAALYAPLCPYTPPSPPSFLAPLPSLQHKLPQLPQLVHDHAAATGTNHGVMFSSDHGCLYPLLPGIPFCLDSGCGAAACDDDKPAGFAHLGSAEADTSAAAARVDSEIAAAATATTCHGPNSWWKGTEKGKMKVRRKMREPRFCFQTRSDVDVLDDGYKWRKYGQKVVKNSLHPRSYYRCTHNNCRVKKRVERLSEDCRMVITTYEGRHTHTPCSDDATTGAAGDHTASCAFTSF

Sequence	binding signal
TTTAAATAAAACGAATGGTCAAACGTTGATAAAAAGTCAACGGAGTCACCTAGTGCAG	13300 fluorescence intensity (a.u.)
GATTTGGTGGGTTATAATTTTATAGTAAGAGGGGATTTTACGGAGTCACCTAGTGCAG	16100 fluorescence intensity (a.u.)
ATTTGACGCCGTTACTTTTTTTAAAAATGTTTGGCCGTTCCGGAGTCACCTAGTGCAG	8270 fluorescence intensity (a.u.)
GGAGGGAGTAGTATATTGGGGATTTTCAGTTGGGTCTGGGCGGAGTCACCTAGTGCAG	14200 fluorescence intensity (a.u.)
CTCTCGTTGTTTTTGCTCTTTTGGGTTCGCTCGGAAGATGCGGAGTCACCTAGTGCAG	8490 fluorescence intensity (a.u.)
CGGTGGTGGTGGATGCTGGCGCTGGCGGTGGGCGCGAGCTCGGAGTCACCTAGTGCAG	10100 fluorescence intensity (a.u.)
GCCGTTGACTTTTTATTACATGTTTGACCGTTCGTCTTATCGGAGTCACCTAGTGCAG	62900 fluorescence intensity (a.u.)
TGCCACCACCTTACCCTTTGCCAACATGCATCCGCTCCAACGGAGTCACCTAGTGCAG	19100 fluorescence intensity (a.u.)
ATCTCTTTCATCCGATTACTGTGTTTTTTCTGTGGTCCAACGGAGTCACCTAGTGCAG	8410 fluorescence intensity (a.u.)
GCGCGGCGGCGGTGGGGTGGTAGTGGTGGTGGGTGGAATGCGGAGTCACCTAGTGCAG	13500 fluorescence intensity (a.u.)
CTCCGCCGTCGCGTCCCCGCCGCCGCCGCCCGCCTTCCCCCGGAGTCACCTAGTGCAG	9960 fluorescence intensity (a.u.)
GTTAACTTTTGGTAGTTGCAGGGGTTCTATAGGTGGGCAGCGGAGTCACCTAGTGCAG	8640 fluorescence intensity (a.u.)
ACCTTCACTATTTTTTTTGATTTTTTTCTTTTTTTTTTAACGGAGTCACCTAGTGCAG	12200 fluorescence intensity (a.u.)
CCATCTGTCATATTTGTCATCGTTGACTTTTTTAAATATACGGAGTCACCTAGTGCAG	13600 fluorescence intensity (a.u.)
TTATCTAGATTCGTATTACTAGGATGTGTCTCGTTCAACCCGGAGTCACCTAGTGCAG	8780 fluorescence intensity (a.u.)
ATCCTGCGATTCCACCATATCCAATCCTCGTATCTTGGGTCGGAGTCACCTAGTGCAG	8310 fluorescence intensity (a.u.)
TGTGGATGGCGTGGATAAGTTGACAGTTGAAAATACAAAACGGAGTCACCTAGTGCAG	9130 fluorescence intensity (a.u.)
TGTGCAGTTTTGCTGTTTATGACTAGTTTACCTGTTGTCTCGGAGTCACCTAGTGCAG	10800 fluorescence intensity (a.u.)
TTTCGGCCCACATTCCTATCCGTTTTTGCTCGGGTGGGCTCGGAGTCACCTAGTGCAG	10900 fluorescence intensity (a.u.)
CGGGCGATTCTAGGGTTATGGTTAGGGTTTTTTTTATTTTCGGAGTCACCTAGTGCAG	14500 fluorescence intensity (a.u.)
GTGCGTGGGGCGAAGGGAGGGGAAGAAGAAGAAGGAGAAGCGGAGTCACCTAGTGCAG	8080 fluorescence intensity (a.u.)

Sequence	binding signal
CGTATACCTCGGAGAAGTTCTCATCCGCTGACGTGTCCCGCGGAGTCACCTAGTGCAG	19600 fluorescence intensity (a.u.)
ATTGACTTTTTTAAAAATGTTTGACCATTCGTCTTATTCACGGAGTCACCTAGTGCAG	9010 fluorescence intensity (a.u.)
GCCGTTGACTTTTTATCCAACGTTTGATCATTCGTCTTATCGGAGTCACCTAGTGCAG	40800 fluorescence intensity (a.u.)
ACTCACAGAAAGCGTCGGGGCGGGTCTGGGAGGGCTTGCGCGGAGTCACCTAGTGCAG	9140 fluorescence intensity (a.u.)
GGCTTCCCGTTGCGCGCGCGTCCCATCCTCGCCGGCGCTTCGGAGTCACCTAGTGCAG	8470 fluorescence intensity (a.u.)
GGCTGCCTGTGCATGGGAGGCGATGTGAGGGTGGGCAGGGCGGAGTCACCTAGTGCAG	9440 fluorescence intensity (a.u.)
TATGTTCGGTATCGTATTAAATCTACTCCTATTTGTACCTCGGAGTCACCTAGTGCAG	8570 fluorescence intensity (a.u.)
GCTTGCCAACTTGTCCCAAATTTCCTTCGGCGTTTTTTCACGGAGTCACCTAGTGCAG	10800 fluorescence intensity (a.u.)
CGTATTTTAATATATGACGCCGTTGACTTTTTATTAACGACGGAGTCACCTAGTGCAG	23200 fluorescence intensity (a.u.)
GGGCATATTTCTCTATTTTTCTATTCCTATGGTTTGAAATCGGAGTCACCTAGTGCAG	9080 fluorescence intensity (a.u.)
CTCGTCGTCGCCTCCGCTCCTTGCGCCATCTCGCGGCGCCCGGAGTCACCTAGTGCAG	9480 fluorescence intensity (a.u.)
ATCTGGGTTCTTTTTTTTTCTTTTTTTGCCGGGTTTTTTTCGGAGTCACCTAGTGCAG	14800 fluorescence intensity (a.u.)
TCCCACCCGCTGCCACCAAAACCCTCCCCGCGCCCGGTCCCGGAGTCACCTAGTGCAG	10500 fluorescence intensity (a.u.)
CAAGGTTTGTTTTCTTATCAGTTACTACTGCTTTTGTGGTCGGAGTCACCTAGTGCAG	11100 fluorescence intensity (a.u.)
CGTCTCTTTTATCCTTCTTTTTTTTCCCATTTTTCTTTTTCGGAGTCACCTAGTGCAG	11900 fluorescence intensity (a.u.)
TCACCGATTCACTCTCCTAGTCCTAGAGTCCTGGTCCATCCGGAGTCACCTAGTGCAG	8440 fluorescence intensity (a.u.)
ACGCTTACAACATGCGCATACACGCACACCCAATCCTATGCGGAGTCACCTAGTGCAG	11000 fluorescence intensity (a.u.)
TTAGTAGTATATCGTCACCAATTATTGTAGTTAGCTCCACCGGAGTCACCTAGTGCAG	9580 fluorescence intensity (a.u.)
TGGTGGCGTCTGTATTGGGTTTCTTTCTCCAAGTTATATTCGGAGTCACCTAGTGCAG	9710 fluorescence intensity (a.u.)
AGAGACTGGTGATGGACTTTACTCTTTTCTTCTCCAACACCGGAGTCACCTAGTGCAG	8330 fluorescence intensity (a.u.)
ATTTTAATTAATCTCGTGTTGGGTTCTTATATGGTTTTTCCGGAGTCACCTAGTGCAG	8350 fluorescence intensity (a.u.)
